We go through 98 compounds from PubChem BioAssay AID1903 (Southern Research Specialized Biocontainment Screening …, 2009).

A word on the inhibition: it is the change of the read-out against control, counted positive when it falls.

Each structure is given as a SMILES string. Where “and” joins values, the source holds several entries; their conditions need not be identical. Equal values may be shown once. Among all 310,000 compounds or so, about 1,200 (0.39%) were called active. The rule behind the calls is not given here. Not all results are given here. Entries with a potency or affinity are not part of this list.

This assay deals with Large T antigen (Simian virus 40) (UniProt P03070). Kind of assay: SV40 large T antigen inhibitors, biochemical (AID 1903). The settings on record: SV40 large T antigen ATPase/helicase inhibition assay; at 20 µM; hits give high values.
Chain of Large T antigen (Simian virus 40) (P03070 whole entry, looked up): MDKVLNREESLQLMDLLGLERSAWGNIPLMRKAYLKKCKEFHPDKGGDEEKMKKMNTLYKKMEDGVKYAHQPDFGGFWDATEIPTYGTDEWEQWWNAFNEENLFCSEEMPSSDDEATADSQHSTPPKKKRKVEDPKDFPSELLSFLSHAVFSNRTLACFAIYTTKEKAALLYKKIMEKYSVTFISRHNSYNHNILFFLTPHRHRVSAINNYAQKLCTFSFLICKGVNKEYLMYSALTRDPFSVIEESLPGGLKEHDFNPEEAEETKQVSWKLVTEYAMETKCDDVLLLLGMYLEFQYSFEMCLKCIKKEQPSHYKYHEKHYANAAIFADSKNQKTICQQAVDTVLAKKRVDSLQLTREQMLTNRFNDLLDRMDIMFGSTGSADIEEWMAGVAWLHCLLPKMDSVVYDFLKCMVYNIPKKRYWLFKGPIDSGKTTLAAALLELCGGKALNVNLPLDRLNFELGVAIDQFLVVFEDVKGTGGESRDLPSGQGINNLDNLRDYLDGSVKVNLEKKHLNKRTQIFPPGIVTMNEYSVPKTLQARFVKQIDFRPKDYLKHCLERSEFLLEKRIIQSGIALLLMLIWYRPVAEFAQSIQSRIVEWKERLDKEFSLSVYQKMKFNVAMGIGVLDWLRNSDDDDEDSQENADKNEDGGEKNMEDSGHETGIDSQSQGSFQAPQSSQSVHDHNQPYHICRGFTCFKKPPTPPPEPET
Consider `COC(=O)CSC1=NS(=O)(=O)c2ccccc21`, for which the inhibition was 5.69% (inactive).
As for `O=C(CN1C(=O)c2ccccc2S1(=O)=O)Nc1ccccc1`, the figure is 18.1% (inactive).
As for `NS(=O)(=O)c1ccc(NC(=O)c2cccc(N3C(=O)c4ccccc4C3=O)c2)cc1`, the figure is 7.91% (inactive).
The value for `COC(=O)CCC(=O)Nc1ccc(N=Nc2ccccc2)cc1` was 8.53% (inactive); that for `COc1ccc(-c2nc(-c3ccccc3)[nH]c(=O)c2C#N)cc1` was 9.65% (inactive).
For `Clc1cc(Cl)cc(C2=NC(Cc3ccccc3)CO2)c1` (stereo not drawn), the inhibition is 4.6% (inactive).
The value for `COc1ccc(C2C(C#N)=C(N)N(N(C)C)C3=C2C(=O)CCC3)cc1` (stereo not drawn) was 6.69% (inactive); that for `COc1cc(/C=C/CO)ccc1O[C@@H]1O[C@H](CO)[C@@H](O)[C@H](O)[C@H]1O` was 1.74% (inactive).
As for `COc1ccc(C[C@H]2COC(=O)[C@@H]2Cc2ccc(OC3OC(CO)C(O)C(O)C3O)c(OC)c2)cc1OC` (stereo partly drawn), the figure is 11.3% (inactive); as for `CCCCOc1ccc(C(=O)NCC(=O)N2CCN(Cc3ccc4c(c3)OCO4)CC2)cc1`, 14% (inactive); as for `COc1ccc(NC(=O)COc2ccc(C)cc2)c([N+](=O)[O-])c1`, 5.55% (inactive).
The value for `O=C(NCCOCCNC(=O)OCc1ccccc1)OCc1ccccc1` was 24.2% (inactive).
`CCOC(=O)c1c(NC(C)=O)sc2c(O)c(Br)ccc12`: the inhibition was 12.8% (inactive).
`CCOC(=O)c1c(NC(C)=O)sc2c(OC)c(Br)ccc12`: the inhibition was 1.77% (inactive).
Turning to `Cc1cc(C)c(C)c(OCCOCCNCc2ccccc2)c1`, the inhibition is -32.9% (inactive).
With `COc1ccc(NC(=O)CN(C)Cc2c(F)cccc2Cl)cc1S(=O)(=O)N1CCCCC1`, the inhibition was 4.49% (inactive).
The value for `CN1C(=O)SC(Nc2ccc(F)cc2)C1=O` (stereo not drawn) was 20.7% (inactive).
The value for `CN1C(=O)SC(Nc2ccccc2)C1=O` (stereo not drawn) was 5.64% (inactive).
As for `CCN(CC)S(=O)(=O)c1cccc(-c2cn3cc(C)ccc3n2)c1`, the figure is 8.06% (inactive).
`O=C(NCCC1CCCCN1S(=O)(=O)c1ccccc1)C(=O)NCc1ccncc1` (stereo not drawn): the inhibition was 4.13% (inactive).
As for `COc1ccc(-c2cc(C(F)(F)F)nc(N3CCN(C)CC3)n2)cc1`, the figure is 1.63% (inactive).
The value for `CC(=O)Nc1ccc(NC(=O)CSc2nc3ccccc3o2)cc1` was 5.88% (inactive).
`C/C(=N/NC(=O)CSc1nc2ccccc2n1C)c1ccco1`: the inhibition is -1.06% (inactive).
As for `C/C(=N\NC(=O)CSc1nc2ccccc2o1)c1cccc(O)c1`, the inhibition is 14.6% (inactive).
In the case of `C/C(=N/NC(=O)CSc1nc2ccccc2n1C)c1ccncc1`, the inhibition is 1.08% (inactive).
The value for `O=C(NC1CCCCC1)C1CCCN1S(=O)(=O)c1ccc(Cl)cc1` (stereo not drawn) was -4.64% (inactive).
With `O=C(C1CC1)N1CCN(C(c2ccccc2)c2ccccc2)CC1`, the inhibition is 20.8% (inactive).
As for `COc1ccc(NC(=S)N2CCC(NC(=O)c3cccc(C)c3)CC2)cc1`, the figure is 19.3% (inactive).
As for `FC(F)(F)Oc1ccc(Nc2nc3ccccc3o2)cc1`, the figure is 17% (inactive); as for `CS(=O)(=O)c1ccccc1C(=O)Nc1cccc(-c2nc3ccccc3o2)c1`, 6.81% (inactive); as for `CCNC(=S)N/N=C/c1ccc(-c2ccccc2)o1`, 9.76% (inactive).
Take `CC(C)Cn1c(=O)c2ccccc2c2ccccc2c1=O`: the inhibition is 13.4% (inactive).
Take `O=C(NNC(=O)c1ccccc1-n1cccc1)c1ccc(Cl)cc1`: the inhibition was 6.79% (inactive).
`CCOc1cc(NC(=S)NC)c(OCC)cc1NC(=O)c1cccs1`: the inhibition is 9.37% (inactive).
As for `CCOc1cc(NS(=O)(=O)c2ccc(NC(C)=O)cc2)c(OCC)cc1NC(=O)C(C)C`, the figure is 9.09% (inactive); as for `CCCCNC(=O)CNC(=O)c1nn(-c2ccc(OC)cc2OC)c(=O)c2ccccc12`, 4.78% (inactive).
The value for `CN(c1ccccc1)c1ccc(/C=N/N2CCOCC2)cc1` was 32.7% (inactive).
The value for `CN(C)c1ccc(/C=N/O)cc1` was 37.8% (inactive); that for `CCN(Cc1ccccc1)c1ccc(/C=N/N2CCOCC2)cc1` was 32.1% (inactive).
As for `CCN(CC)c1ccc(/C=N\NC(N)=O)cc1`, the inhibition was 24.1% (inactive).
As for `COc1cc(OC)cc(C(=O)Nc2ccc(NC(=O)c3ccco3)c(C)c2)c1`, the figure is 20% (inactive); as for `CCOC(=O)c1cccc(NC(=O)CN2CCN(c3ccc(OC)cc3)CC2)c1`, 38.2% (inactive).
As to `C=CCC1(CC=C)CCCN1C(=O)CC1C(=O)NCCN1Cc1ccc(OC)c(OC)c1` (stereo not drawn), the inhibition was 10.2% (inactive).
The value for `O=C(NC1CCC(O)CC1)c1cccc2cccnc12` (stereo not drawn) was 3.23% (inactive).
For the compound `O=C(NNC(=S)NC(=O)c1ccccc1[N+](=O)[O-])c1ccccc1O`, the inhibition was 31.4% (inactive).
For the compound `COC1OC(COC(=O)c2ccccc2)C(OC(=O)c2ccccc2)C1OC(=O)c1ccccc1` (stereo not drawn), the inhibition was 3.67% (inactive).
Consider `O=C(OCC1OC(n2ncc(=O)[nH]c2=O)C(OC(=O)c2ccccc2)C1OC(=O)c1ccccc1)c1ccccc1` (stereo not drawn), for which the inhibition is 6.13% (inactive).
As for `O=C(OCC1OC(n2ccc(=O)[nH]c2=O)C(O)C1OC(=O)c1ccccc1)c1ccccc1` (stereo not drawn), the figure is 11.7% (inactive); as for `Cc1cn(C2OC(COC(=O)c3ccccc3)C(OC(=O)c3ccccc3)C2OC(=O)c2ccccc2)c(=O)[nH]c1=O` (stereo not drawn), 4.67% (inactive).
The value for `CC(CCc1ccc(O)cc1)NC1C2CC3CC(C2)CC1C3` (stereo not drawn) was 2.61% (inactive).
For the compound `Cc1ccc(NC(=O)c2cc3ccccc3cc2O)cc1`, the inhibition was 0.83% (inactive).
The value for `CCOC(=O)c1nn(-c2ccc3ccccc3c2)cc1O` was 27.5% (inactive); that for `Cc1ccc(/C=C2\NC(=S)NC2=O)cc1[N+](=O)[O-]` was 10.5% (inactive).
The value for `CN(C)c1ccc(/C=N/NC(N)=S)cc1[N+](=O)[O-]` was 3.04% (inactive); that for `CC(C)OP(=O)(OC(C)C)C(C)NC(=O)Cc1ccccc1` (stereo not drawn) was 8.79% (inactive); that for `CC(=O)Nc1cccc(-c2cn3ccc(C)cc3n2)c1` was 11.2% (inactive).
As for `Brc1ccc(-c2cn3ccccc3n2)cc1`, the figure is 9.2% (inactive); as for `Fc1ccc(-c2cn3ccccc3n2)cc1`, 0.64% (inactive); as for `Cc1ccn2cc(-c3ccc(Br)cc3)nc2c1`, 8.41% (inactive).
On to `Cc1noc(C)c1C(=O)Nc1c(F)cc(F)cc1Br`, for which the inhibition is 0.97% (inactive).
The value for `COc1cc(/C=C/C(=O)OCC(=O)NCc2ccco2)ccc1OC(F)F` was 8.29% (inactive); that for `COc1ccc(CSc2nnc(-c3ccncc3)n2C)cc1F` was 3.25% (inactive); that for `CNS(=O)(=O)c1cccc2cccnc12` was -1.68% (inactive).
As for `O=S(=O)(Nc1ccc(Cl)cc1)c1cccc2cccnc12`, the inhibition was 7.28% (inactive).
As for `O=S(=O)(Nc1ccc(Br)cc1)c1cccc2cccnc12`, the figure is 11.5% (inactive).
The value for `NS(=O)(=O)c1cccc2cccnc12` was 10.6% (inactive) and 4.71% (inactive); that for `COc1cccc2c1O/C(=N\O)C(C(=O)Nc1ccc(C)cc1)C2` (stereo not drawn) was 8.2% (inactive).
As for `S=C(c1ccc(Br)cc1)N1CCCC1`, the figure is 6.77% (inactive); as for `COc1cc(/C=N/NC(=O)c2ccc3c(c2)OCO3)ccc1O`, -30% (inactive); as for `CCn1c(C)nc2cc(C(=O)N/N=C/c3cccc(OC)c3O)ccc21`, 6.05% (inactive).
In the case of `CCn1c(C)nc2cc(C(=O)N/N=C/c3ccc(OC)cc3)ccc21`, the inhibition was 29.8% (inactive).
As for `COc1cc(/C=N/NC(=O)c2ccc3c(c2)OCCO3)c(Br)c(Br)c1O`, the figure is 29.5% (inactive); as for `CCOc1ccc(/C=N/NC(=O)c2ccoc2C)cc1OC`, -2.86% (inactive).
As for `COc1cc(/C=N/NC(=O)c2ccoc2C)ccc1O`, the figure is 18% (inactive); as for `COc1cccc(/C=N/NC(=O)c2ccoc2C)c1O`, 9.61% (inactive).
The value for `COc1ccc(/C=N/NC(=O)c2ccoc2C)cc1OC` was 6.94% (inactive); that for `CCCCN(C)CCN1C(=O)C2C(C(=O)Nc3ccc(OC)cc3)C3C=CC2(O3)C1C(=O)NC1CCCCC1` (stereo not drawn) was 1.82% (inactive).
As for `Cc1cccc(NC(=O)CSc2ccc3nnc(-c4cccnc4)n3n2)c1`, the inhibition was 6.51% (inactive).
The value for `COC(=O)c1ccc(S(=O)(=O)NNC(=O)COc2ccc(C)cc2)cc1` was 6.42% (inactive).
As for `Cc1c(Nc2cc(N3CCCCCC3)c3nonc3c2[N+](=O)[O-])c(=O)n(-c2ccccc2)n1C`, the figure is 3.53% (inactive); as for `CC1=C(C(=O)Nc2ccccc2)C(c2ccc(O)cc2)N2C(=O)CSC2=N1` (stereo not drawn), 3.32% (inactive); as for `Cc1nn(-c2ccccc2)c(C)c1C(=O)OCC(=O)N1CC(=O)Nc2ccccc21`, 10.3% (inactive).
As for `Cc1ccc2c(C)c(C(=O)N(Cc3ccc(F)cc3)C3CCS(=O)(=O)C3)oc2c1` (stereo not drawn), the figure is 7.21% (inactive); as for `O=C1CCCN1CCCNc1ncccc1[N+](=O)[O-]`, 1.65% (inactive); as for `CCC(C)(O)c1[nH]c2ccc(C(=O)OC)cc2c1C` (stereo not drawn), 2.01% (inactive).
Regarding `CCCCC(CC)C1OCC(C[N+]2(C)CCOCC2)O1` (stereo not drawn), the inhibition is 19.1% (inactive).
As for `COc1ccc(/C=N/NC(=O)c2ccc(C)nc2)cc1O`, the figure is 33.4% (inactive); as for `COc1ccc(/C=N/NC(=O)c2cccnc2)cc1O`, 23.7% (inactive).
As for `Cc1occc1C(=O)N/N=C/c1ccc(N(C)C)cc1`, the figure is 21.7% (inactive); as for `Cc1occc1C(=O)N/N=C/C=C/c1ccccc1`, 24.7% (inactive); as for `CCN(CC)CC(=O)c1c(N)n(Cc2ccccc2)c(=O)n(C)c1=O`, 6.97% (inactive).
The value for `Cc1ccc(OCCNCC(O)COc2ccccc2)cc1` (stereo not drawn) was 6.77% (inactive); that for `CC(=O)Nc1cc(-c2ccccc2)ccc1O` was 26.7% (inactive).
`CC(=O)/C=C(\C)Nc1ccccc1O`: the inhibition is 21.1% (inactive).
The value for `CC(=O)c1ccc(N2C(=NC(=O)C3CCCCC3)SC3CS(=O)(=O)CC32)cc1` (stereo not drawn) was 14.9% (inactive).
The value for `Cc1cc(C(=O)CN2C(=O)NC(Cc3c[nH]c4ccccc34)C2=O)c(C)n1C` (stereo not drawn) was -1.66% (inactive).
The value for `Cc1cs/c(=N\N=C\c2ccccc2)n1Cc1ccco1` was 2.6% (inactive).
For the compound `CC(C)=N/N=c1\scc(C)n1Cc1ccco1`, the inhibition is 9.97% (inactive).
